{"source": "PubChem BioAssay (Tox21)", "note": "Results filed as inconclusive are left out. The source made the active and inactive calls. Calls follow the shape of the full dose curve. % is scaled to controls: 0 for no effect and ±100 for the full control effect; potency is read from the fitted curve at half-maximal effect.", "data": [{"target": "Thyrotropin receptor (Homo sapiens) (UniProt P16473)", "sequence (P16473 whole entry, looked up)": "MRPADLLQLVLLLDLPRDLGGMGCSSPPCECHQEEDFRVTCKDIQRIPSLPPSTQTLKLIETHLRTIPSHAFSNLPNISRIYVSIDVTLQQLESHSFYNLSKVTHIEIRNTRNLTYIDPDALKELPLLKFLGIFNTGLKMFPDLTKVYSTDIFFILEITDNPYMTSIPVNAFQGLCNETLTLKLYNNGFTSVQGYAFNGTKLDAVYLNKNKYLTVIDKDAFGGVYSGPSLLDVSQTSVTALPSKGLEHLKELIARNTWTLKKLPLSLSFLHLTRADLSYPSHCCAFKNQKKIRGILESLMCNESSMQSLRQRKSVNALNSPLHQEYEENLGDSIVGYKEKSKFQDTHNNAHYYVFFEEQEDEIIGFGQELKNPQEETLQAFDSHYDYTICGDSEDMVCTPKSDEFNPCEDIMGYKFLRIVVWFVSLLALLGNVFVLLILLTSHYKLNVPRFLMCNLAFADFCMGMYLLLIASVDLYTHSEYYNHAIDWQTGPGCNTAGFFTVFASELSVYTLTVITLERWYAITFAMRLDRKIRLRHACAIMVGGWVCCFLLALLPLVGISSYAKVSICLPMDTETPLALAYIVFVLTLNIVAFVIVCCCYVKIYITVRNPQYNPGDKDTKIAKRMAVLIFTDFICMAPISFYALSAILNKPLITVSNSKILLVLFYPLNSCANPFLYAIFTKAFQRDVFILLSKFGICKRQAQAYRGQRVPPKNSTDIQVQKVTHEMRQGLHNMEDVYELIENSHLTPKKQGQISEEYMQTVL", "assay": "qHTS assay to identify small molecule antagonists of the thyroid stimulating hormone receptor (TSHR) signaling pathway (AID 1259385); also: nearly all actives have a fitted effect of over 20% in size", "details": "TSHR-HEK293 cAMP HTRF, TSH-stimulated antagonist mode; series mostly up to 92.4 µM; activity change, negative = inhibition: at the top concentration", "from_the_text": "U.S. Tox21 Program National Center for Advancing Translational Sciences [NCATS] NIH Chemical Genomics Center [NCGC] U.S. Environmental Protection Agency [EPA] National Institutes of Environmental Health Sciences [NIEHS] National Toxicology Program [NTP] U.S. Food and Drug Administration [FDA] Tox21 Assay Overview: TSHR is the receptor for thyrotropin (thyroid stimulating hormone or TSH), a member of the glycoprotein hormone family. TSH is released by the anterior pituitary gland and is the main regulator of thyroid gland growth and development. Upon binding circulating thyrotropin, a G-protein signal cascade activates adenylyl cyclase and […] cAMP concentration is increased. cAMP is a key second messenger involved extensively in cellular signal transduction pathways associated with the majority of G-protein coupled receptors (GPCRs). The activation of these GPCRs by neurotransmitters, lipids, nucleotides, peptides and hormones results in the activation or the inhibition of plasma membrane-bound adenylate cyclase through heterotrimeric G-proteins. A cell-based TSHR assay can be used to screen chemical compounds that modulate TSHR either in agonist or antagonist mode.\nTox21 Assay Protocol Summary: TSHR-Hek293 cells were dispensed at 800 cells/4uL/well in 1536-well white plates using a Multidrop dispenser. After the assay plates were incubated at a 37C/5% CO2 incubator for 18 hrs, 23 nL of compounds dissolved in DMSO, positive controls or DMSO only was transferred to the assay plate by a pin tool, followed by 1 ul medium containing Ro20-1724. For the antagonist mode screening, 1 uL of TSH was added on the top of the cell/compound mixtures to achieve a final agonist concentration of 1.5 ng/mL. After 30 min of incubation at room temperature, 2.5 ul/well of cAMP-d2 and 2.5 ul/well of anti-cAMP-cryptate were added respectively into the assay plates using a Flying Reagent Dispenser. The plates were incubated at room temperature for 1 hr. The fluorescence intensity in the plates was measured using an Envision plate reader. Each test compound was measured at 15 concentrations and in triplicates.", "values": [{"compound": "COS(=O)(=O)c1ccc(C)cc1", "activity change, negative = inhibition": "-0.0068% (inactive)"}, {"compound": "Oc1ccc(I)cc1", "activity change, negative = inhibition": "2.33% (inactive)"}, {"compound": "C=CCC1=C(C)C(OC(=O)C2C(C=C(C)C)C2(C)C)CC1=O", "note": "(stereo not given)", "Potency": "61.1 µM (active)"}, {"compound": "CC(C)[C@H](C(=O)OC(C#N)c1cccc(Oc2ccccc2)c1)c1ccc(OC(F)F)cc1", "note": "(stereo not given in full)", "activity change, negative = inhibition": "-0.508% (inactive)"}, {"compound": "Nc1ccc(Cl)cc1C(=O)c1ccccc1", "activity change, negative = inhibition": "-1.9% (inactive)"}, {"compound": "CC[C@H](C)[C@H]1O[C@]2(C=C[C@@H]1C)C[C@@H]1C[C@@H](C/C=C(\\C)[C@@H](O[C@H]3C[C@H](OC)[C@@H](O[C@H]4C[C@H](OC)[C@@H](O)[C@H](C)O4)[C@H](C)O3)[C@@H](C)/C=C/C=C3\\CO[C@@H]4[C@H](O)C(C)=C[C@@H](C(=O)O1)[C@]34O)O2", "activity change, negative = inhibition": "1.28% [at 42.5 µM] (inactive)"}, {"compound": "CN(CCCC(O)c1cccnc1)N=O", "note": "(stereo not given)", "activity change, negative = inhibition": "0.136% (inactive)"}, {"compound": "O=C(Cl)c1ccc(Cl)cc1", "activity change, negative = inhibition": "0.3% (inactive)"}, {"compound": "O=[N+]([O-])c1cc([N+](=O)[O-])c2ccccc2c1", "activity change, negative = inhibition": "5.17% (inactive)"}, {"compound": "CCOC(=O)c1ccccc1S(=O)(=O)NC(=O)Nc1nc(Cl)cc(OC)n1", "activity change, negative = inhibition": "1.84% (inactive)"}, {"compound": "N#CNC#N", "activity change, negative = inhibition": "-4.82% (inactive)"}, {"compound": "BrCC(Br)c1ccccc1", "note": "(stereo not given)", "activity change, negative = inhibition": "0.722% (inactive)"}, {"compound": "C[C@@H]1O[C@@H](O[C@@H]2C=C3CC[C@@H]4[C@H](CC[C@]5(C)[C@@H](c6ccc(=O)oc6)CC[C@]45O)[C@@]3(C)CC2)[C@H](O)[C@H](O)[C@H]1O", "Potency": "0.298 µM (active)"}, {"compound": "SCc1ccco1", "activity change, negative = inhibition": "-3.63% (inactive)"}, {"compound": "c1ccc2cc3c(cc2c1)-c1cccc2cccc-3c12", "activity change, negative = inhibition": "-1.36% (inactive)"}, {"compound": "C[C@H]1CC[C@@H]2[C@@H](C)[C@H]3[C@H](C[C@H]4[C@@H]5CC=C6CC(O[C@@H]7O[C@H](CO)[C@H](O)[C@H](O[C@@H]8O[C@H](CO)[C@@H](O)[C@H](O)[C@H]8O)[C@H]7O[C@H]7O[C@@H](C)[C@H](O)[C@@H](O)[C@H]7O)CC[C@]6(C)[C@H]5CC[C@]34C)N2C1", "note": "(stereo not given in full)", "Potency": "10 µM (active)"}, {"compound": "N#C/C=C/C#N", "activity change, negative = inhibition": "7.18% (inactive)"}, {"compound": "CNC(C)Cc1ccc2c(c1)OCO2", "note": "(stereo not given)", "activity change, negative = inhibition": "1.86% (inactive)"}, {"compound": "[Cl][Sb]([Cl])[Cl]", "activity change, negative = inhibition": "0.0314% (inactive)"}, {"compound": "CCCOCC(=Nc1ccc(Cl)cc1C(F)(F)F)n1ccnc1", "activity change, negative = inhibition": "1.66% (inactive)"}, {"compound": "O=C/C(Cl)=C(/Cl)C(=O)O", "Potency": "inactive"}, {"compound": "Cn1cc(C2=C(c3cn(C4CCN(Cc5ccccn5)CC4)c4ccccc34)C(=O)NC2=O)c2ccccc21", "activity change, negative = inhibition": "-10.7% [at 42.5 µM] (inactive)"}, {"compound": "C[C@]12CC[C@@H]3c4ccc(OC(=O)N(CCCl)CCCl)cc4CC[C@H]3[C@@H]1CC[C@@H]2O", "activity change, negative = inhibition": "-0.18% [at 42.5 µM] (inactive)"}, {"compound": "CC(=O)/C=C/c1ccc2c(c1)OCO2", "activity change, negative = inhibition": "3.2% (inactive)"}, {"compound": "[CH3][Hg][Cl]", "Potency": "17.2 µM (active)"}, {"compound": "O=C(O)c1cc[c]([Hg][Cl])cc1", "activity change, negative = inhibition": "4.42% (inactive)"}, {"compound": "CCCSP(=O)(OCC)SCCC", "activity change, negative = inhibition": "-0.38% (inactive)"}, {"compound": "C[C@]12CC[C@H]3[C@@H](CCC4=CC(=O)CC[C@@]43C)[C@@H]1CC[C@@H]2O", "activity change, negative = inhibition": "6.91% (inactive)"}, {"compound": "c1ccc(Nc2ccc3ccccc3c2)cc1", "activity change, negative = inhibition": "-1.82% (inactive)"}, {"compound": "COc1cc(C=O)cc2c1[C@H](COC(N)=O)[C@]1(OC(C)=O)ON2C[C@H]2[C@@H]1N2C(C)=O", "activity change, negative = inhibition": "-0.138% (inactive)"}, {"compound": "CCOP(=S)(OCC)SCS(=O)(=O)C(C)(C)C", "activity change, negative = inhibition": "-0.552% (inactive)"}, {"compound": "CC1CCC(C(C)C)C(OC(=O)c2ccccc2N)C1", "note": "(stereo not given)", "Potency": "60.3 µM (active)"}, {"compound": "OC(Cc1ccccc1Cl)(Cn1cncn1)C1(Cl)CC1", "note": "(stereo not given)", "activity change, negative = inhibition": "-1.26% (inactive)"}, {"compound": "N#Cc1ccccc1N", "activity change, negative = inhibition": "0.695% (inactive)"}, {"compound": "CC(C)CCCCCOC(=O)c1ccccc1C(=O)OCCCCCC(C)C", "activity change, negative = inhibition": "-2.95% (inactive)"}, {"compound": "FC(Cl)(Cl)Cl", "activity change, negative = inhibition": "-0.446% (inactive)"}, {"compound": "NC(=O)CCl", "activity change, negative = inhibition": "-3.28% (inactive)"}, {"compound": "COC(=O)N(C(=O)N1COC2(C(=O)OC)Cc3cc(Cl)ccc3C2=N1)c1ccc(OC(F)(F)F)cc1", "note": "(stereo not given)", "activity change, negative = inhibition": "1.62% [at 42.5 µM] (inactive)"}, {"compound": "N#Cc1ccccc1Cl", "activity change, negative = inhibition": "0.109% (inactive)"}, {"compound": "COC12CC[C@@]3(C[C@@H]1C(C)(O)C(C)(C)C)[C@H]1Cc4ccc(O)c5c4[C@@]3(CCN1CC1CC1)[C@H]2O5", "note": "(stereo not given in full)", "activity change, negative = inhibition": "-5.2% (inactive)"}]}]}
